A selection: hits, their analogues and other compounds. The true share with any hit is near 21%.
Pf growth 96h = P. falciparum growth inhibition at 96 hours | P. falciparum luciferase reporter growth, 96 h | AID 504834 | Potency, µM (doses to about 28.7 µM), usual class: inhibitors | 320,000 compounds, 6.9% hits
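Compounds incubated with erythrocytes infected by luciferase-expressing P. falciparum (2% hematocrit, 0.05% parasitemia final) for 96 hours, 37 C in 5% CO2. Growth inhibition scored as decreased luciferase luminescence.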
CHX counter = affects cycloheximide protein synthesis inhibition readout, counter-screen | cell reporter, cycloheximide protein synthesis inhibition counterscreen | max response, % | 300,000 compounds, 12% hits; in the data active = max response mostly above about 13%, no sharp cut-off; inactive = mostly below about 14%; note: read at 38.3 µM for the half of the compounds with a filed dose
Shiga inhibitor = blocks Shiga toxin action in Vero cells; Vero cells, Shiga toxin protein synthesis inhibition reporter; inhibition, % at 38.7 µM; 290,000 compounds, 9.2% hits; AID 2315; in the data active = inhibition mostly above about 28%, no sharp cut-off; inactive = mostly below about 43%
NS1 function inh = influenza NS1 inhibition; Potency, µM (highest dose often 46.1 µM); 270,000 compounds, 0.4% hits; AID 2326; calls by dose curve; note: actives are rising curves; nearly all actives have a fitted effect of over 50% in size
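Recovery from NS1-induced slow growth read by OD600 in budding yeast switched to galactose assay medium (pH 6.0, -URA) at 1:100 dilution. Compound 23 nl per well; the matching strain lacking NS1 serves as control.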
Pf growth 48h = P. falciparum growth inhibition at 48 hours (one generation); P. falciparum luciferase growth in erythrocytes, 48 h; Potency, µM (highest dose often 28.7 µM), most hits filed as inhibitors; 310,000 compounds, 5.9% hits; AID 504832
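Luminescence readout; reporter = integrated firefly luciferase in P. falciparum. RBC culture at 2% hematocrit, 0.1% parasitemia final, 37 C/5% CO2; decreased signal taken as growth inhibition.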
Hits are given with their value; 0 = inactive; ? = inconclusive; - = no result shown; [ ] = remark or other dose. Unless noted, calls come from the whole dose curve; as a rule, active = well fitted inhibition curve with a large enough effect; inconclusive = small, poorly fitted or top-dose-only effect, or another doubt; inactive = no such curve, though single readings can be large or run the other way.

SMILES | Pf growth 96h | CHX counter | Shiga inhibitor | NS1 function inh | Pf growth 48h
CNC(=O)c1cc(NC(=O)CCn2nc(-c3ccccc3)c3ccccc3c2=O)ccc1OC | 0.828µM | 0 | 0 | 0 | 2.08µM
O=C1CN(C(=O)COc2cccc(F)c2)c2ccccc2N1 | ? | 0 | 0 | 0 | 0
Cc1ccccc1C(=O)Nc1cc(-c2cc(C(C)(C)C)oc2C)nn1C | ? | 0 | 0 | 0 | 0
C/C(CCC12CC3CC(CC(C3)C1)C2)=N\NC(N)=S | ? | 0 | 0 | 0 | -
COc1ccc(/C=N/NC(=O)c2cc(C3CC3)[nH]n2)cc1OC | 0 | 0 | 52 | 0 | 0
CCOC(=O)c1ccc(-c2ccc(/C=N/NC(=O)CN(c3ccccc3Cl)S(C)(=O)=O)o2)cc1 | ? | 14.3 | 0 | 0 | 0
C/C(=N\NC(=O)c1cccc(Br)c1)c1cccnc1 | 0 | 23 | 51 | 0 | 0
COCCCNCC(O)C(F)(F)F (centres undefined) | 0 | 0 | 0 | 0 | 0
COc1ccc(CC(NC(C)=O)C(=O)NC2CCN(c3c4c(nc5ncnn35)CCC4)CC2)cc1 (centres undefined) | 0 | 0 | 0 | 0 | ?
Cc1cnc(=O)[nH]c1SCc1ccccc1F | 0 | 0 | 0 | 0 | 0
CC(=O)Nc1cccc(-n2nnc(SCC(=O)c3ccccc3)n2)c1 | 0 | 49 | 61 | 0 | 0
Cn1c2ccc(CC(=O)O)cc2c2cc(CC(=O)O)ccc21 | 0 | 0 | 0 | 0 | -
CCOC(=O)c1cc(NCc2cccs2)ccc1N1CCOCC1 | 1.5µM | 0 | 0 | 0 | 0
COC(=O)/C(=C/c1ccco1)NC(=O)c1ccccc1 | 0 | 0 | 0 | 0 | 0
Cc1cc(C)n2c(Br)c(CSc3nc4ccccc4o3)nc2n1 | 0 | 40.9 | 0 | 0 | 0
C/C(=N\NC(=O)c1nnn(-c2nonc2N)c1CN(C)c1ccccc1)c1ccccn1 | 5.2µM | 0 | 0 | 0 | 13µM
COc1ccc(S(=O)(=O)N(CC(=O)NC2CCCCC2)c2ccc(F)cc2)cc1 | 7.38µM | 0 | 0 | 0 | 0
CNC(=O)c1ccc(-c2sc3nc(N4CCOCC4)c4c(c3c2N)CCCC4)o1 | ? | 0 | 0 | 0 | 12µM
Cc1ccc(C(=O)c2cc3c(cc2[N+](=O)[O-])OCCO3)cc1 | 0 | 16 | 0 | 0 | 0
CC[C@H](C)[C@H](NC(=O)[C@H](C)NC(=O)CNC(=O)[C@H](CCCN=C(N)N)NC(=O)[C@H](C)NC(=O)[C@H](CC(C)C)NC(=O)[C@H](CCC(=O)O)NC(=O)[C@H](CC(C)C)NC(=O)[C@H](C)NC(=O)[C@@H](N)CCC(=O)O)C(=O)N[C@@H](Cc1ccccc1)C(=O)N[C@@H](CCC(N)=O)C(=O)N[C@@H](C)C(=O)O | - | 0 | 0 | - | -
O=C(CC12CC3CC(CC(C3)C1)C2)N/N=C/c1ccncc1 | ? | 0 | 0 | 0 | ?
CCN(CC(=O)NCc1ccccn1)S(=O)(=O)c1cc(Cl)ccc1Cl | 0 | - | - | - | ?
Cc1c(O)c(CN2CCCCC2)cc2c3c(c(=O)oc12)CCC3 | 9.3µM | 0 | 0 | 0 | 10µM
CCn1cc(C(=O)NCC(C)C)c(=O)c2cc(F)c(N3CCN(C)CC3)cc21 | 0 | 0 | 0 | 0 | 0
Cc1nn(Cc2ccccc2Cl)c(C)c1C(=O)N(C)CC(=O)Nc1cccc(F)c1 | ? | - | - | - | 13.1µM
SMILES | Pf growth 96h | CHX counter | Shiga inhibitor | NS1 function inh | Pf growth 48h
O=C(Nc1ccc(F)cc1)c1sc(Cl)nc1-c1ccccc1 | 0 | 0 | 0 | 0 | 0
O=C(/C=C/c1cccc([N+](=O)[O-])c1)OCC1CCCO1 (centres undefined) | 0 | 11 | 26 | 0 | 0
Cc1cc(=S)c2cccc(C)c2[nH]1 | 0 | 0 | 0 | 0 | ?
CCOC(=O)c1c(C)[nH]c(C)c1S(=O)(=O)N(C)CC(=O)Nc1cccc(C)c1 | ? | 0 | 0 | 0 | 0
COc1cccc(-c2c(-c3cc(OC)cc(OC)c3)n(C)c3ccc(-c4ccc5[nH]ccc5c4)cc23)c1 | ? | - | - | - | 5.86µM
C=CCNc1nc(-c2sc(NC(=O)CC)nc2C)cs1 | 0 | 35.9 | 95.8 | 0 | ?
O=C(NCc1csc(-c2cccs2)n1)c1ccccc1 | 0 | 32 | 38 | 0 | 0
COc1ccccc1OCC(=O)Nc1ccc(NC(=O)COc2ccccc2OC)cc1 | 0 | 0 | 0 | 0 | ?
O=C(O)c1cc(-c2ccc(Br)s2)nc2ccccc12 | ? | 17.1 | 34.1 | 0 | 0
Nc1c(C(=O)Nc2ccccc2)sc2nc3c(c(-c4ccco4)c12)CCC3 | ? | 19 | 48 | 0 | ?
COc1cc(C=O)ccc1OCCCOc1ccc([N+](=O)[O-])cc1 | 0 | 0 | 0 | 0 | 0
O=C(CN1CCc2ccccc2C1)N1CCN(S(=O)(=O)c2ccccc2)CC1 | 0 | 0 | 0 | 0 | 0
Cc1csc(NC(=O)CSc2nnc(NC(=O)COc3ccc(Cl)cc3)s2)n1 | 0 | 0 | 0 | 0 | 0
Cc1ccc(NC(=O)c2c([N+](=O)[O-])c(C(C)(C)C)nn2C)c(C)c1 | ? | 0 | 0 | 0 | ?
CCN(CC)C(=O)C(Sc1ccccc1)c1ccccc1 (centres undefined) | - | 0 | 0 | 0 | 0
Cc1cccc(N2CCN(C(=O)c3ccc(CS(=O)(=O)c4ccccc4C)o3)CC2C)c1 (centres undefined) | 0 | 0 | 0 | 0 | 13µM
O=C(COC(=O)c1c[nH]c2ccccc12)Nc1ccc(F)cc1 | 0 | - | - | - | 0
CC1S/C(=C(\C#N)C(=O)NCc2ccco2)N(c2ccc(F)cc2)C1=O (centres undefined) | 0 | 0 | 0 | 0 | 0
Cc1cc(NC(=O)CSc2nnc(-c3cccc(F)c3)n2N)no1 | 0 | - | - | - | 0
Cc1cc(C)n(-c2cc(N3CCN(S(=O)(=O)c4ccc(Br)cc4)CC3)ccc2[N+](=O)[O-])n1 | ? | 0 | 0 | ? | ?
O=C(Cc1ccc(S(=O)(=O)N2CCOCC2)s1)Nc1ccccc1Br | 3.7µM | 0 | 0 | 0 | 2.33µM
CCOC(=O)N1CCC(NC(=O)c2cc(COc3ccccc3SC)on2)CC1 | ? | 26.6 | 0 | 0 | 0
CCOc1ccccc1C(=O)Nc1nnc(CC)s1 | ? | 14.1 | 24.5 | 0 | 0
Cc1c([N+](=O)[O-])cc(C(=O)Oc2cccc(C(=S)N3CCOCC3)c2)cc1[N+](=O)[O-] | 0 | 0 | 0 | 0 | 0
CCc1ccc(NC(=O)c2cnn(-c3ccccc3)c2C2CCNCC2)cc1 | 0 | 0 | 0 | - | ?
SMILES | Pf growth 96h | CHX counter | Shiga inhibitor | NS1 function inh | Pf growth 48h
CCOC(=O)c1cc(C#N)c(N2CCN(c3ccccn3)CC2)nc1-c1ccccc1 | 0 | 0 | 0 | - | ?
CCn1cc(C=C2C(=O)NC(=O)NC2=O)c2ccccc21 | 0 | 0 | 0 | 0 | 0
CSc1ccccc1OCc1cc(C(=O)N2CCC(c3ccncc3)CC2)no1 | 0 | 18.7 | 0 | 0 | 0
Cc1ccccc1OCC(=O)OCC(=O)c1cc(C)n(C2CC2)c1C | 0 | - | - | - | 0
COc1ccccc1C(=O)NNC(=O)C1CC=CCC1 (centres undefined) | ? | 25 | 0 | 0 | 0
CC(=O)Nc1ccc(/C=C/C(=O)c2ccc3c(c2)OCCO3)cc1 | ? | 23 | 45 | 0 | 0
Clc1ccc(-n2nnnc2-c2cnc(-c3ccncc3)nc2-c2cccs2)cc1 | ? | 0 | 0 | 0 | 4.7µM
Cc1ccc(-n2c(C)cc(C(=O)COc3cccnc3[N+](=O)[O-])c2C)cc1 | 0 | 43 | 54 | 0 | 0
N=c1c(S(=O)(=O)c2ccc(Br)cc2)cc2c(=O)n3ccccc3nc2n1C1CCCC1 | 11.7µM | 0 | 0 | 0 | 10.4µM
COc1ccc(NC(=O)c2cccc(S(=O)(=O)N3CCN(c4ccccc4)CC3)c2)c(OC)c1 | ? | - | - | - | 10.4µM
Cc1ccc(C2=N/C(=C\c3ccc(F)cc3)C(=O)N2)cc1 | 0 | - | - | - | 0
COc1ccc(-c2noc(N3CCC(C(=O)Nc4cc(OC)c(OC)c(OC)c4)CC3)n2)cc1 | 0 | 0 | 0 | 0 | ?
O=[N+]([O-])c1cc(S(=O)(=O)N2CCOCC2)ccc1OCc1ccccc1C(F)(F)F | 0 | - | - | - | 0

Assay outcomes from PubChem.
